# Measurements as given in PubChem BioAssay AID1259245 (Vanderbilt High Throughput Screening Facility, 2017).
# The whole screen tested about 40,000 compounds, of which about 1,400 (3.5%) were called active.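 The calls were made as follows: active = any of four per-well response measures lying three or more SD from its plate-wide compound average, in either direction; inactive = the rest, inconclusive results apart.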 The sample as a whole holds a higher share of actives than the screen did.
# Molecular target: Voltage-dependent calcium channel gamma-2 subunit (Mus musculus) + Glutamate receptor 2 (Rattus norvegicus) (UniProt O88602+P19491)
# Experiment: modulators of GluA2-stargazin AMPA receptor complexes, primary screen, cell-based, membrane potential dye (AID 1259245)
# Conditions: HEK293 GluA2+stargazin, membrane potential dye (FDSS), glutamate EC50, at 30 µM, hits were called plate by plate, in both directions; compound max-min signal: compound-alone response (agonism); glutamate slope, % of max: measured here: glutamate response slope, % max
# Chain of Voltage-dependent calcium channel gamma-2 subunit (Mus musculus) + Glutamate receptor 2 (Rattus norvegicus) (O88602 whole entry, looked up): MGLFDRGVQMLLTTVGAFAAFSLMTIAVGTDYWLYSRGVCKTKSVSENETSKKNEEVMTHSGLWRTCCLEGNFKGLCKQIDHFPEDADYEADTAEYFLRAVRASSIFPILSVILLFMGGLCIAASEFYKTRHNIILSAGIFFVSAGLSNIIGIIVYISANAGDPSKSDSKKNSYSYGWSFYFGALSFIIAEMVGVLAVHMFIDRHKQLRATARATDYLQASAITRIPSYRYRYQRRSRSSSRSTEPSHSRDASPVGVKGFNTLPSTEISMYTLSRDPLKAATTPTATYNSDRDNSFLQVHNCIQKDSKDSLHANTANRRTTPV
# Chain of Voltage-dependent calcium channel gamma-2 subunit (Mus musculus) + Glutamate receptor 2 (Rattus norvegicus) (P19491 whole entry, looked up): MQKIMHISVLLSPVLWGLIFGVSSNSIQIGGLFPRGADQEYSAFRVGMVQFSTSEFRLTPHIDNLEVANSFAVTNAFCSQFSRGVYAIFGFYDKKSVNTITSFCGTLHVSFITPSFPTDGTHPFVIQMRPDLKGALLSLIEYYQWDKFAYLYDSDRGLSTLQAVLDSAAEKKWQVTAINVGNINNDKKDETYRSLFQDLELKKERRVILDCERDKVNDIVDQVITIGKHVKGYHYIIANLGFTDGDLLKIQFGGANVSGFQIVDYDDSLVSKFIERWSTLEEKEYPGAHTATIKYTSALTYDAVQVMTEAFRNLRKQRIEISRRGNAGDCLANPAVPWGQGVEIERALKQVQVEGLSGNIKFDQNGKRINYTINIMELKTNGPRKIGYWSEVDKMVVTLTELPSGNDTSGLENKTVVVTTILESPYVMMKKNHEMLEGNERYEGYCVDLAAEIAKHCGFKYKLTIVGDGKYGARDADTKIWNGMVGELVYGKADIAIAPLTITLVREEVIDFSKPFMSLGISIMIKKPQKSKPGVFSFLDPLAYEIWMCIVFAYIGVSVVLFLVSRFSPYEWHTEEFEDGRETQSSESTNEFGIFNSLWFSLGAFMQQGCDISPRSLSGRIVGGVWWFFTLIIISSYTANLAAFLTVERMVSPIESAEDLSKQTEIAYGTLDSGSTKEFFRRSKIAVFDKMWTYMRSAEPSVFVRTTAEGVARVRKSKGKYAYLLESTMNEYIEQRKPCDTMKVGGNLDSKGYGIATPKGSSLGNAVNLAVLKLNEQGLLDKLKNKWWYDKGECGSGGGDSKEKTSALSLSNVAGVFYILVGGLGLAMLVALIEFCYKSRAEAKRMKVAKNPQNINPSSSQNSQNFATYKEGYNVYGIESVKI
Structure (SMILES),compound max-min signal,"glutamate response, % of max","glutamate slope, % of max [%]"
CCS(=O)(=O)N1CCCc2ccc(NS(=O)(=O)c3cc(Cl)ccc3OC)cc21,0.119,44.4% (inactive),80.9
COc1ccc2c(=O)c(Oc3ccc(C(=O)Nc4cccnc4)cc3)c(C)oc2c1,0.137,24.4% (inactive),41.6
CCCCN1CC(c2nc3ccccc3n2Cc2cc(C)ccc2C)CC1=O (stereo unspecified),0.12,83.9% (active),94.4
Cc1cc(S(=O)(=O)NCC(O)c2ccc(C(F)(F)F)cc2)ccc1F (stereo unspecified),0.256,28.2% (active),41.3
COc1ccc(S(=O)(=O)NCC(c2ccc(C)cc2)N2CCN(C)CC2)cc1OC (stereo unspecified),0.0672,37.4% (inactive),55.5
CCOc1ccc(N2CCCn3c2nc2c3c(=O)n(CCN3CCOCC3)c(=O)n2C)cc1,0.074,10% (inactive),27.7
COC(=O)c1cc(OC)c(OC)cc1NC(=O)c1cc(C)oc1C,0.112,34.9% (inactive),55.7
O=C(Nc1cccc(N2CCCS2(=O)=O)c1)c1cccc(F)c1,0.0432,21.4% (inactive),45.7
COc1ccc(-n2nc3c(c2NC(=O)C(=O)N2CCCCC2)CSC3)cc1,0.0721,33.6% (active),59.2
Cc1ccccc1CN1C(=O)C2(c3ccccc31)N(c1ccc(F)c(F)c1)C(=O)CS2(=O)=O (stereo unspecified),0.109,63.6% (inactive),74.8
CCCn1c(N2CCC(C(N)=O)CC2)nc2c1c(=O)n(C)c(=O)n2C,0.0828,24.8% (inactive),45.3
O=C(NCCn1ncc2c(N3CCOCC3)ncnc21)c1ccc2c(c1)OCO2,0.0657,28.9% (inactive),49.6
CCOc1ccc(-c2ccc(N3CCN(C(=O)c4ccc5nsnc5c4)CC3)nn2)cc1,0.0304,15.3% (inactive),32.9
COc1ccc(N2C(=O)/C(=C/c3ccncc3)SC2=S)cc1,0.061,31.6% (inactive),49.4
O=C(CCc1ccccc1)NCC1CCN(Cc2ccsc2)CC1,0.0535,10.8% (active),27.6
Cc1cc(C)c2c(n1)sc1c(=O)n(CC(=O)Nc3ccc(F)cc3F)cnc12,0.126,45.2% (inactive),70.3
O=S(=O)(c1cccs1)N1CCC(c2ccsc2)CC1,0.115,35.3% (inactive),65.4
CCc1ccccc1NC(=O)NCCOc1ccc2nnc(-c3cccc(F)c3)n2n1,0.131,41.1% (active),52.3
COc1ccc(C)cc1S(=O)(=O)NCC1CCN(C2CCCC2)CC1,0.046,35.2% (inactive),60.4
O=C(/C=C/c1cccs1)NCC1CCN(C(=O)COc2ccccc2)CC1,0.0649,42% (inactive),61.3
CCCC(=O)N1CCN(c2ccc(Nc3cc(C)ccn3)nn2)CC1,0.194,23.7% (active),43.2
O=C(NCCCn1ccnc1)C(=O)Nc1c2c(nn1-c1ccc(Cl)cc1)CSC2,0.0348,37.9% (inactive),64.4
CCCCc1ccc(-n2c(C)cn3c4c(=O)n(CC(=O)OC)c(=O)n(C)c4nc23)cc1,0.103,55.1% (inactive),73.4
CC(C)(C)n1ncc2c(=O)n(NC(=O)Cc3ccc([N+](=O)[O-])cc3)cnc21,0.0341,22.1% (inactive),47.4

Structure (SMILES),compound max-min signal,"glutamate response, % of max","glutamate slope, % of max [%]"
Cc1cnc2c(c1SCC(=O)O)c(=O)n(C)c(=O)n2C,0.0266,30.3% (inactive),58
COc1cc2cc(CNc3ccc(C)cc3)c(=O)n(CC(=O)Nc3ccccc3F)c2cc1OC,0.116,25.6% (inactive),49.4
CSc1ccccc1NC(=O)C(=O)NCC(O)(c1ccco1)C1CC1 (stereo unspecified),0.142,47.7% (inactive),61
Cc1cccc(C)c1NC(=O)Cn1c(=O)n(C(C)C)c(=O)c2nscc21,0.121,32.1% (active),45.8
O=C(CSc1cc(N2CCN(c3ccccc3F)CC2)ncn1)c1cccs1,0.0768,53.6% (inactive),73.7
CCOc1ccc(S(=O)(=O)NCc2ccc3c(c2)OCO3)cc1OCC,0.0924,30.4% (inactive),55.6
CCOC(=O)c1ccc(NC(=O)c2cccnc2)cc1,0.0638,27.5% (inactive),53.7
COc1ccccc1OCC(=O)Nc1cc(C(=O)N2CCOCC2)cn(C)c1=O,0.134,36.2% (inactive),63
O=C(NC(=S)Nc1ccc(S(=O)(=O)N2CCOCC2)cc1)c1sc2ccccc2c1Cl,0.0349,29.8% (inactive),52.2
O=S(=O)(Cc1ccc(Cl)cc1)c1ccc(NCc2ccccc2)nn1,0.0863,49.2% (inactive),64.8
Cc1ccc2nc(NC(=O)c3ccno3)sc2c1,0.16,53% (inactive),62.5
Cn1cnc2cc(OC(=O)c3ccc(=O)[nH]n3)ccc21,0.276,33% (active),52.5
COc1ccc(Cl)cc1NC(=O)CC1C(=O)NCCN1C(=S)Nc1ccccc1 (stereo unspecified),0.205,26.6% (active),35.6
CCN1C(SCC(=O)Nc2cccc(Cl)c2)=NS(=O)(=O)c2ccccc21,0.0878,38% (inactive),62
O=C(c1ccc(Cl)c(N2C(=O)CCS2(=O)=O)c1)N1CCc2ccccc2C1,0.0843,26.4% (inactive),47.6
O=C(NC(C(=O)O)C12CC3CC(CC(C3)C1)C2)c1cc([N+](=O)[O-])ccc1Cl (stereo unspecified),0.0736,35.4% (inactive),56.5
COc1ccc(-c2ccc(N3CCN(C(=O)c4ccc(=O)[nH]n4)CC3)nn2)cc1,0.0223,13.3% (inactive),24.1
CC(C)c1ccc(NC(=O)C(=O)NCCN2CCN(c3ccc(Cl)cc3)CC2)cc1,0.121,29.8% (inactive),55.1
CS(=O)(=O)N1CCCCC1C(=O)Nc1nc(-c2ccccn2)cs1 (stereo unspecified),0.116,43% (inactive),58.9
Cc1ccc(NC(=O)c2ccc(S(=O)(=O)N3CCCC3)cc2)c(C(=O)c2ccccc2)c1,0.117,44% (inactive),65.3
CSc1cccc(NC(=O)Cn2c(=O)n(C3CC3)c(=O)c3nscc32)c1,0.107,26.5% (inactive),50.3
CCn1ccnc1N1CCN(C(=O)CCS(=O)(=O)c2ccccc2)CC1,0.0601,11.8% (inactive),23.3
COCCCNc1nc2c(c(=O)n(C)c(=O)n2C)n1CC(O)COc1ccc(C)c(C)c1 (stereo unspecified),0.0698,46.2% (inactive),75.7
